Measurements as given in PubChem BioAssay (EPA / NIEHS).
Active and inactive are the calls of the source. The calls were made as follows: active = hit-call score of the fitted dose curve at least 0.9, where 1 is the maximum; inactive = score below 0.9.

Legend:
Details in all cases: mRNA level, 48 h; actives raise or lower the signal
[1] = read-out: CYP4A11 (gene 1579); test: LTEA_HepaRG_CYP4A11: Life Technologies and Expression Analysis (LTEA) Assay for CYP4A11 using HepaRG (AID 2283486)
How it was run: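 Readout is CYP4A11 transcript level by qRT-PCR, normalized to three housekeeping genes and fitted bidirectionally against 0.5% DMSO. Human HepaRG cells were treated 48 h, in duplicate, with an 8-point half-log series topping at 100 uM.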

[2] = read-out: Cytochrome P450 3A4 (Homo sapiens) (UniProt P08684); test: LTEA_HepaRG_CYP3A4: Life Technologies and Expression Analysis (LTEA) Assay for CYP3A4 using HepaRG (AID 2283487)
How it was run: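 Differentiated HepaRG cells in serum-free induction medium exposed in duplicate for 48 h to 8 half-log concentrations up to 100 uM in 0.5% DMSO. CYP3A4 mRNA measured by qRT-PCR normalized to ACTB, GAPDH and POLR2A; bidirectional fit versus DMSO.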

[3] = read-out: DNA damage-inducible transcript 3 (DDIT3), DDIT3 (gene 1649); test: LTEA_HepaRG_DDIT3: Life Technologies and Expression Analysis (LTEA) Assay for DNA damage-inducible transcript 3 (DDIT3) using HepaRG (AID 2283488)
How it was run: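 HepaRG cells, 48 h after plating, exposed 48 h in serum-free induction medium to 8 half-log concentrations up to 100 uM in 0.5% DMSO, in duplicate. DDIT3 mRNA measured by TaqMan qRT-PCR, normalized to ACTB, GAPDH and POLR2A. Fitted bidirectionally against DMSO.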

[4] = read-out: Pro-epidermal growth factor (Homo sapiens) (UniProt P01133); test: LTEA_HepaRG_EGF: Life Technologies and Expression Analysis (LTEA) Assay for Epidermal growth factor (EGF) using HepaRG (AID 2283489)
How it was run: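 EGF transcript measured by Fluidigm TaqMan qRT-PCR with three housekeeping genes for normalization, 48 h after dosing HepaRG cultures in duplicate (top 100 uM, half-log steps, 0.5% DMSO vehicle). Gain or loss relative to DMSO fitted.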

[5] = read-out: Early growth response protein 1 (EGR1) transcription factor, EGR1 (gene 1958); test: LTEA_HepaRG_EGR1: Life Technologies and Expression Analysis (LTEA) Assay for Early growth response protein 1 (EGR1) transcription factor using HepaRG (AID 2283490)
How it was run: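 Differentiated human HepaRG cells in serum-free induction medium were exposed in duplicate for 48 h to eight concentrations (top 100 uM, half-log steps) in 0.5% DMSO. EGR1 mRNA was quantified by qRT-PCR, normalized to ACTB, GAPDH and POLR2A, and fitted bidirectionally versus DMSO.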

[6] = read-out: Ezrin (EZR), EZR (gene 7430); test: LTEA_HepaRG_EZR: Life Technologies and Expression Analysis (LTEA) Assay for Ezrin (EZR) using HepaRG (AID 2283491)
How it was run: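 Differentiated human HepaRG cells, 48 h after plating, were exposed in serum-free induction medium for 48 hours to eight half-log concentrations up to 100 uM in 0.5% DMSO. EZR mRNA was measured by TaqMan qRT-PCR, normalized to ACTB, GAPDH and POLR2A, and fitted bidirectionally against DMSO.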

[7] = read-out: Cytochrome P450 3A7 (Homo sapiens) (UniProt P24462); test: LTEA_HepaRG_CYP3A7: Life Technologies and Expression Analysis (LTEA) Assay for CYP3A7 using HepaRG (AID 2283492)
How it was run: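 CYP3A7 transcript measured by qRT-PCR (ACTB, GAPDH, POLR2A normalization) after 48 h chemical exposure of HepaRG cells in duplicate. Eight half-log concentrations, maximum 100 uM, 0.5% DMSO vehicle; bidirectional curve fitting against DMSO baseline.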

[8] = read-out: CYP3A5 (gene 1577); test: LTEA_HepaRG_CYP3A5: Life Technologies and Expression Analysis (LTEA) Assay for CYP3A5 using HepaRG (AID 2283493)
How it was run: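 HepaRG cells, plated 48 h then in serum-free induction medium, dosed in duplicate for 48 h with eight half-log concentrations up to 100 uM in 0.5% DMSO. Gene mRNA by Fluidigm TaqMan qRT-PCR, normalized to ACTB, GAPDH, POLR2A.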

[9] = read-out: Cytochrome P450 4A22 (Homo sapiens) (UniProt Q5TCH4); test: LTEA_HepaRG_CYP4A22: Life Technologies and Expression Analysis (LTEA) Assay for Cytochrome P450 4A22 (CYP4A22) using HepaRG (AID 2283495)
How it was run: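 Gene expression measured by qRT-PCR against three housekeeping genes (ACTB, GAPDH, POLR2A), with gain or loss fitted relative to 0.5% DMSO vehicle. HepaRG cultures received 48 h chemical treatment, top concentration 100 uM, half-log steps, duplicate wells.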

[10] = read-out: Cytochrome P450 7A1 (Homo sapiens) (UniProt P22680); test: LTEA_HepaRG_CYP7A1: Life Technologies and Expression Analysis (LTEA) Assay for Cytochrome P450 7A1 (CYP7A1) using HepaRG (AID 2283496)
How it was run: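 HepaRG cells plated 48 h, then switched to serum-free induction medium and exposed in duplicate for 48 h to 8-point half-log series from 100 uM in 0.5% DMSO. CYP7A1 mRNA by qRT-PCR (TaqMan), normalized to ACTB/GAPDH/POLR2A; bidirectional fit versus DMSO.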

[11] = read-out: Glutathione S-Transferase (GSTA2), GSTA2 (gene 2939); test: LTEA_HepaRG_GSTA2: Life Technologies and Expression Analysis (LTEA) Assay for Glutathione S-Transferase (GSTA2) using HepaRG (AID 2283497)
How it was run: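 Human HepaRG cells, plated 48 h, then exposed in serum-free induction medium for 48 h to eight half-log concentrations up to 100 uM in 0.5% DMSO, duplicate. GSTA2 mRNA by qRT-PCR, normalized to ACTB/GAPDH/POLR2A; bidirectional fit versus DMSO.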

[12] = read-out: Glutamate-cysteine ligase catalytic (GCLC), GCLC (gene 2729); test: LTEA_HepaRG_GCLC: Life Technologies and Expression Analysis (LTEA) Assay for Glutamate-cysteine ligase catalytic (GCLC) using HepaRG (AID 2283498)
How it was run: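 Differentiated human HepaRG cells, plated 48 h then switched to serum-free induction medium, were exposed in duplicate for 48 h to 8 half-log concentrations topping at 100 uM in 0.5% DMSO. GCLC mRNA was quantified by qRT-PCR against ACTB, GAPDH and POLR2A.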

[13] = read-out: growth arrest and DNA damage 45 (GADD45G), GADD45G (gene 10912); test: LTEA_HepaRG_GADD45G: Life Technologies and Expression Analysis (LTEA) Assay for growth arrest and DNA damage 45 (GADD45G) using HepaRG (AID 2283499)
How it was run: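 GADD45G transcript level by qRT-PCR (housekeeping-normalized: ACTB, GAPDH, POLR2A) after 48 h chemical treatment of a single HepaRG lot in serum-free induction medium; eight-point half-log series up to 100 uM in 0.5% DMSO, duplicates, up- or down-regulation scored.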

[14] = read-out: Glutamate-cysteine ligase regulatory (GCLM), GCLM (gene 2730); test: LTEA_HepaRG_GCLM: Life Technologies and Expression Analysis (LTEA) Assay for Glutamate-cysteine ligase regulatory (GCLM) using HepaRG (AID 2283500)
How it was run: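 Differentiated HepaRG cells exposed 48 h in serum-free induction medium to eight half-log concentrations up to 100 uM (0.5% DMSO). GCLM mRNA by TaqMan qRT-PCR, normalized to ACTB, GAPDH and POLR2A; bidirectional fit versus DMSO.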

[15] = read-out: Glutathione S-transferase M3 (GSTM3), GSTM3 (gene 2947); test: LTEA_HepaRG_GSTM3: Life Technologies and Expression Analysis (LTEA) Assay for Glutathione S-transferase M3 (GSTM3) using HepaRG (AID 2283501)
How it was run: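 GSTM3 transcript levels came from Fluidigm TaqMan qRT-PCR normalized to three housekeeping genes, fitted in both directions against DMSO. HepaRG cultures received chemicals for 48 h in serum-free induction medium (0.5% DMSO), 8 half-log concentrations up to 100 uM, duplicate.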

[16] = read-out: Heat shock 70 kDa protein 1 (HSPA1A), gene 3303; test: LTEA_HepaRG_HSPA1A: Life Technologies and Expression Analysis (LTEA) Assay for Heat shock 70 kDa protein 1 (HSPA1A) using HepaRG (AID 2283502)
How it was run: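 Human HepaRG cells in serum-free induction medium were exposed in duplicate for 48 h to 8 half-log concentrations, highest 100 uM, in 0.5% DMSO. HSPA1A mRNA read by TaqMan qRT-PCR, normalized to ACTB, GAPDH, POLR2A, fitted bidirectionally against DMSO.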

[17] = read-out: 3-Hydroxy-3-Methylglutaryl-CoA Synthase 2 (HMGCS2), HMGCS2 (gene 3158); test: LTEA_HepaRG_HMGCS2: Life Technologies and Expression Analysis (LTEA) Assay for 3-Hydroxy-3-Methylglutaryl-CoA Synthase 2 (HMGCS2) using HepaRG (AID 2283504)
How it was run: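 Readout is HMGCS2 transcript by qRT-PCR, housekeeping-normalised (ACTB/GAPDH/POLR2A) and fitted bidirectionally against 0.5% DMSO. Differentiated HepaRG cells received chemicals 48 h, duplicate wells, eight half-log concentrations topping at 100 uM.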

[18] = read-out: HGF (gene 3082); test: LTEA_HepaRG_HGF: Life Technologies and Expression Analysis (LTEA) Assay for Hepatocyte Growth Facto (HGF) using HepaRG (AID 2283505)
How it was run: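 HGF transcript was quantified by TaqMan qRT-PCR against three housekeeping genes after 48 h treatment of HepaRG cells. Exposure ran in duplicate over eight half-log steps topping at 100 uM in 0.5% DMSO vehicle.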

[19] = read-out: Hypoxia-inducible factor 1-alpha (Homo sapiens) (UniProt Q16665); test: LTEA_HepaRG_HIF1A: Life Technologies and Expression Analysis (LTEA) Assay for Hypoxia-inducible factor 1 (HIF1A) Trancription factor using HepaRG (AID 2283503)
How it was run: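 Differentiated HepaRG cells in serum-free induction medium exposed 48 h, in duplicate, to 8-point half-log series from 100 uM in 0.5% DMSO. HIF1A mRNA measured by TaqMan qRT-PCR, normalized to ACTB/GAPDH/POLR2A, fitted bidirectionally versus DMSO.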

Measured: AC50

Chain of Hypoxia-inducible factor 1-alpha (Homo sapiens) (Q16665 whole entry, looked up): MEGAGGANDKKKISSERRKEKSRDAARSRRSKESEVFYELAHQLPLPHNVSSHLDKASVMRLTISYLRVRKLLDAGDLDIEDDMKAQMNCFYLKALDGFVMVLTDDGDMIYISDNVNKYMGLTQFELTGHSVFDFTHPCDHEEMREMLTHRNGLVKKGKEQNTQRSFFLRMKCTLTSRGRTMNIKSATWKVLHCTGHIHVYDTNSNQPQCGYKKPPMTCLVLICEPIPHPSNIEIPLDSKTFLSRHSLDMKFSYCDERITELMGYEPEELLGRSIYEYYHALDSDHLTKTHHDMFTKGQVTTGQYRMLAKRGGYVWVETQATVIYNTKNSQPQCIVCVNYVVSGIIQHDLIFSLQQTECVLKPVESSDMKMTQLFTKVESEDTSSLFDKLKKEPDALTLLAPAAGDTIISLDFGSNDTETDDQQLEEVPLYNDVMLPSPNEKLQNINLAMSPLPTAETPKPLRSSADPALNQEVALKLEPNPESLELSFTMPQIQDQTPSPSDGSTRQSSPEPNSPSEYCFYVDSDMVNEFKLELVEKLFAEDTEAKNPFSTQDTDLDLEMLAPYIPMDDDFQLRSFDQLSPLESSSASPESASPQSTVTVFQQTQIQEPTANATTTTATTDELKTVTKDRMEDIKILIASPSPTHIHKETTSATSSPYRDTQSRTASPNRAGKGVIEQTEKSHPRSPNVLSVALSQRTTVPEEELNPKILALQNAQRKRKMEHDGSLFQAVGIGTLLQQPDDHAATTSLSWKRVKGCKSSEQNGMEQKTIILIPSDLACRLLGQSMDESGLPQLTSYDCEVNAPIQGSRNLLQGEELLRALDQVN
Chain of Cytochrome P450 3A4 (Homo sapiens) (P08684 whole entry, looked up): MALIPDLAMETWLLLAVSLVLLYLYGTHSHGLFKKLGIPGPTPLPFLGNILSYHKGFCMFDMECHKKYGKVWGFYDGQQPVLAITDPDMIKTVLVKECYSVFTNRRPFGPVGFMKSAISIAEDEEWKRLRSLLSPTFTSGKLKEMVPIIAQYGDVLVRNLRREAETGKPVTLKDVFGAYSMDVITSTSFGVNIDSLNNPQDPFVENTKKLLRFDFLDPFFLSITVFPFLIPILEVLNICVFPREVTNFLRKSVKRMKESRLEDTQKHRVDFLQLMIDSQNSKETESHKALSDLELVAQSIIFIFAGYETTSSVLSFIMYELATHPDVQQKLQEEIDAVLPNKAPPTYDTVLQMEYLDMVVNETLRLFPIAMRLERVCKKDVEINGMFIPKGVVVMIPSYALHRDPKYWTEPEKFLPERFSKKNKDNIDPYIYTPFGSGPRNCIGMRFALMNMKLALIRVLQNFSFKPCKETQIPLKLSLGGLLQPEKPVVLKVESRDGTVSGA
Chain of Cytochrome P450 3A7 (Homo sapiens) (P24462 whole entry, looked up): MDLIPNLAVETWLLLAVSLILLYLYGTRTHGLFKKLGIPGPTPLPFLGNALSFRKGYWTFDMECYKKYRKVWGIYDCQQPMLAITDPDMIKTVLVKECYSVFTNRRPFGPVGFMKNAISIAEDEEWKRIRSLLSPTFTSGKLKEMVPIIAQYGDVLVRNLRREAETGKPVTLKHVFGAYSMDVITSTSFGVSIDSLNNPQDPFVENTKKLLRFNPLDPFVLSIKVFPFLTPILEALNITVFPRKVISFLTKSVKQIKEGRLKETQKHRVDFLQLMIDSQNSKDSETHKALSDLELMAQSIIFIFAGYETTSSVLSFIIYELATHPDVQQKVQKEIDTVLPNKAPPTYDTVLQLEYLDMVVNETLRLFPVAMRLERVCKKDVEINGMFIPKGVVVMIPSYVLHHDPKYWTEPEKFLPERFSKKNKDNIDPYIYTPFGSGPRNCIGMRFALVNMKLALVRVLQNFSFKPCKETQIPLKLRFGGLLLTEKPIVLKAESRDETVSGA

Cc1cn([C@H]2C=C[C@@H](CO)O2)c(=O)[nH]c1=O
inactive: [1] | [2] | [3] | [4] | [5] | [6] | [7] | [8] | [9] | [10] | [11] | [12] | [13] | [14] | [15] | [16] | [17] | [18]

C/C=C/c1ccc(OC)cc1
inactive: [1] | [2] | [3] | [4] | [5] | [6] | [7] | [8] | [9] | [10] | [11] | [12] | [13] | [14] | [15] | [19] | [17] | [18]

C#CC(O)C(CC)CCCC (stereo not drawn)
inactive: [1] | [2] | [3] | [4] | [5] | [6] | [7] | [8] | [9] | [10] | [11] | [12] | [13] | [14] | [15] | [19] | [17] | [18]

O=C(NS(=O)(=O)/C=C/c1cccs1)c1ccc(F)cc1Br
active: [1] 14.1 µM | [2] 5.73 µM | [7] 5.96 µM | [10] 27.9 µM | [17] 71 µM
inactive: [3] | [4] | [5] | [6] | [8] | [9] | [11] | [12] | [13] | [14] | [15] | [16] | [19] | [18]
